Screening data as filed in PubChem.
Sampled rows, rich in hits. Any-hit rate of the full collection: about 13%.
Pf growth 96h = P. falciparum growth inhibition at 96 hours | P. falciparum luciferase reporter growth, 96 h | Potency, µM (top dose mostly 28.7 µM), for inactives: top-dose activity change, negative = inhibition, actives largely listed as inhibitors | hit rate 6.9% among 320,000 | AID 504834; note: potency is the fitted concentration of half-maximal effect
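Plates of compound plus infected erythrocytes (2% hematocrit, 0.05% parasitemia final) incubate 96 hours, 37 C, 5% CO2. Detection reagent added; reduced luminescence from the parasites' luciferase reporter flags inhibition.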
HCV inh = HCV inhibition; AID 651820; Potency, µM (titrated, usually from 41.8 µM), for the others: at the highest dose activity change, negative = inhibition, actives largely listed as inhibitors; hit rate 3.4% among 340,000; Huh7.5.1 HCVcc-Cre infection, luciferase reporter, 44 h; note: potency is the fitted concentration of half-maximal effect
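HCVcc-Cre virus at an moi near 0.5 was added right after compound to cells cultured 4 h from seeding (1,000 cells/well). Luciferase activity was determined 44 h later, 15 min after substrate addition at RT.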
Pf growth 48h = P. falciparum growth inhibition at 48 hours (one generation) | Potency, µM (series often up to 28.7 µM), for the others: top-dose activity change, negative = inhibition, hits mostly inhibitors | hit rate 5.9% among 310,000 | P. falciparum luciferase growth in erythrocytes, 48 h; note: potency is the fitted concentration of half-maximal effect
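First compound was added to culture medium, then infected red cells at 0.1% parasitemia and 2% hematocrit (final). After incubation at 37 C under 5% CO2, luciferase detection reagent was dispensed and light output recorded.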
HCMV antiviral = inhibitors of human cytomegalovirus; HFF cells, HCMV-luciferase reporter, 72 h; hits give low values; activity change, negative = inhibition, % at 57.5 µM; hit rate 4.5% among 410,000; AID 1259415; in the data active = activity change below about -60%; inconclusive = no clear call, values can overlap the other calls; inactive = above about -39%
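Steps: HFFs plated, 16 h 37C; compounds added; HCMV-luciferase added to MOI 1 PFU/cell; 72 h 37C; OneGlo reagent, 5 min room temperature; luminescence read, normalized to controls.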
* = called active by the depositor; i = inactive; ? = inconclusive; . = not tested or not shown; ! = not active in a repeat; [ ] = dose if it differs, or a comment. Unless noted, calls come from the whole dose curve; as a rule, active = well fitted inhibition curve with a large enough effect; inconclusive = small, poorly fitted or top-dose-only effect, or another doubt; inactive = no such curve, though single readings can be large or run the other way. % is set by controls: 0 for no effect and ±100 for the full control effect.

SMILES	Pf growth 96h	HCV inh	Pf growth 48h	HCMV antiviral
CCCCC(C)n1[nH]c(=O)c2c(C)cc(C)nc21 (centres undefined)	26.1%	-2.8%	4.0%	-37.8
CC(=O)Nc1sc(N/N=C\c2ccccc2Cl)nc1-c1cccs1	?	-17.6%	?	-83.4*
O=C(N/N=C/C(Br)=C/c1ccccc1)c1cccnc1	10.4µM*	-8.5%	10.4µM*	29.9
Cc1ccc(NC(=O)COC(=O)c2nn(-c3ccc(Cl)cc3)cc2O)cc1	.	25.4%	.	63.0
CCN(CC(=O)Nc1cccc(C(C)=O)c1)S(=O)(=O)c1ccccc1	9.28µM*	3.8%	?	-34.3
CCOC(=O)c1cnc(-c2ccccc2)nc1-c1ccccc1	-29.8%	-12.3%	?	-102.1*
CC1=C(C(=O)N2CCCCC2)C(c2ccc(Cl)cc2)n2c(nc3ccccc32)N1 (centres undefined)	.	.	.	-1.6
CCN(C(=O)c1cc(S(=O)(=O)N2CCc3ccccc32)cn1C)c1cccc(C)c1	.	.	.	-74.3*
Cc1ccc(C(=O)NC(C)c2ccc(-n3ccnc3)cc2)cc1S(=O)(=O)N1CCOCC1 (centres undefined)	?	?	?	-97.5*
Nc1ccccc1-c1nc2ccccc2s1	9.28µM*	10.5%	68.3%	26.3
CCCN(CCC)C(=O)Cn1c(=O)n(-c2ccc(C)cc2)c(=O)c2ccc(C(=O)NCc3ccccc3Cl)cc21	.	.	.	-13.0
NC(=O)NC(=O)Nc1ccccc1Cl	10.4µM*	-6.4%	29.9%	-0.9
COc1ccc(CNC(=O)c2ccc(CSc3nc4ccncc4n3Cc3ccccc3F)cc2)cc1	.	.	.	-0.4
Cc1ccc(S(=O)(=O)N2CCCCC2)cc1C(=O)OC(C)C(=O)NC1CCCCC1C (centres undefined)	13.1µM*	?	?	-27.9
O=c1c2ccc(Cl)cc2nc(-c2cccc(C(F)(F)F)c2)n1O	10.4µM*	?	?	-103.2*
COc1ccc(-n2c(SCC(=O)NCc3ccc(Cl)cc3)nc3ccsc3c2=O)cc1	.	.	.	-12.9
CCOC(=O)c1c(C)oc2nc(C)nc(N3CCN(c4ccccc4F)CC3)c12	.	.	.	6.4
COc1ccc(CNC(=O)CCc2c(C)nc3c(c2C)c(=O)n(C)c(=O)n3C)cc1	.	.	.	-0.8
Cc1cc(NC(=O)CSc2nc(C3CCCCC3)nc3ccccc23)no1	?	-8.9%	?	-76.3*
CCc1nn(CC(=O)NCCc2ccc(OC)cc2OC)c(=O)c2cc3c(OC)cccc3n12	.	.	.	-4.5
O=C(Nc1ccc(-c2cc(C(F)(F)F)nn2-c2ccccc2)cc1)c1cccc(F)c1	.	.	.	-94.7*
CC1(C(=O)Nc2cnc3ccccc3c2)CCN1Cc1ccccc1Cl (centres undefined)	.	.	.	-76.5*
CCCN(CC(=O)Nc1ccccc1OC)C(=O)c1ccc2[nH]c3c(c2c1)CC(C)CC3 (centres undefined)	?	7.94µM*	?	-3.9
CCS(=O)(=O)c1ncc(Cl)c(C(=O)Nc2ccccc2OC)n1	44.6%	?	18.4%	-19.9
CC(C)Cn1c(N)c(C(=O)COC(=O)c2cc(F)cc(F)c2)c(=O)n(C)c1=O	17.0%	-27.8%	-9.0%	-26.6
SMILES	Pf growth 96h	HCV inh	Pf growth 48h	HCMV antiviral
Cn1cccc1C(=O)OCc1csc(-c2ccccc2)n1	i	-21.6%	164.2%	261.0
CC(C)Cn1c2c(c(O)c(C(=O)Nn3c(Cc4ccccc4)nc4ccccc4c3=O)c1=O)CCCC2	-6.7%	?	-0.9%	-27.3
CCOC(=O)c1ccc(COC(=O)c2ccc3c(c2)-c2ccccc2C3=O)cc1	79.0%	5.3%	50.8%	?
Cc1cc(C)cc(OC(C)C(=O)Nc2ccc3c(c2)n(C)c(=O)n3C)c1 (centres undefined)	0.928µM*	-11.2%	-5.5%	48.3
O=S(=O)(Nc1ccc(Cc2ccncc2)cc1)c1ccc(Br)cc1	?	10µM*	?	-62.5*
COc1ccc(-c2cn[nH]c2-c2ccc(OCc3ccc([N+](=O)[O-])cc3)cc2O)cc1	?	?	13.1µM*	-93.0*
OCCNc1ncnc2c1ncn2[C@H]1CN(Cc2ccc3c(c2)OCO3)C[C@@H](CO)O1	.	.	.	32.1
CCOC(=O)N/N=C/c1cc(C)n(-c2cccc3ccccc23)c1C	9.28µM*	-11.6%	11.7µM*	31.4
CCCNC(=O)C1CCC(Cn2c(=O)c3sccc3n(CC(=O)N3CCCC3)c2=O)CC1 (centres undefined)	.	.	.	6.1
CN(C)CCNC(=O)CC1(C)N=C(c2ccc(-c3ccccc3)cc2)N(C)O1 (centres undefined)	.	.	.	-9.7
Cc1ccc(S(=O)(=O)CC(CN2CCCCC2)N2CCCCC2)cc1 (centres undefined)	?	15.8µM*	8.28µM*	-98.8*
Cc1nn(-c2ccccc2)c2c1cc1c(=O)[nH]c(=O)nc-1n2-c1cccc(Cl)c1	.	.	.	14.2
COCCNC(=O)CSc1nc2cc3c(cc2c(=O)n1CCCC(=O)NCc1ccc(OC)cc1)OCO3	?	1.6%	3.5%	-61.6*!
COCCCNC(=O)c1cnc2c(-c3ccc(F)cc3)c(C)nn2c1C	.	.	.	-4.6
O=[N+]([O-])c1ccccc1C1Nc2cccc3cccc(c23)N1	?	-15.6%	?	-17.8
O=C(NN=Cc1c(O)ccc2ccccc12)c1ccncc1	.	?	.	-100.0*
COc1ccccc1-c1n[nH]c(=S)n1-c1ccccc1	13.1µM*	8.6%	90.4%	18.4
C#CCN1C(=O)[C@@H](C)[C@@](C#N)(C(=O)OC)[C@H]1c1ccc(OC)cc1	.	.	.	1.3
Cc1cc(C)n(-c2nc(NCCCN(C)C)c3c4c(sc3n2)COC(C)(C)C4)n1	-1.2%	-2.0%	?	-20.6
CCC(C)NC(=O)Cn1c(=O)n(Cc2ccc(C(=O)NCc3ccccc3OC)cc2)c(=O)c2ccccc21 (centres undefined)	.	.	.	-13.0
COc1ccc(C(=O)Nc2cccc(-c3csc(C)n3)c2)cc1S(=O)(=O)N1CCCC1	13.1µM*	?	11.7µM*	-12.3
CCOc1cc(C2NC(=O)N(C)C(C)=C2C(=O)OC)cc(Br)c1O (centres undefined)	4.8%	?	13.1µM*	99.4
Cc1ccc(OCC(=O)N2CCN(S(=O)(=O)c3ccccc3[N+](=O)[O-])CC2)cc1	30.2%[5.75 µM]	9.4%	9.28µM*	?
NC(=O)C1CCN(CC(O)COc2ccc(-c3ccccc3)cc2)CC1 (centres undefined)	?	10µM*	?	-33.1
O=C(CCCN1C(=O)/C(=C\c2cccs2)SC1=S)Nc1ccc(O)cc1	56.9%	?	-20.8%	-99.1*
SMILES	Pf growth 96h	HCV inh	Pf growth 48h	HCMV antiviral
Cc1cc(C(=O)COC(=O)c2ccc(NC(=O)CC#N)cc2)c(C)n1CC(F)(F)F	.	.	.	-2.0
CCC(C)(C)NC(=O)CSc1nc(Cc2ccccc2)nc2ccccc12	?	-25.6%	?	-71.6*
CC(=O)OC1C[C@H](O[C@@H]2C(O)C[C@H](O[C@@H]3C(O)C[C@@H](OC4CC[C@]5(C)C(CCC6C5CC(O)[C@@]5(C)C(C7=CC(=O)OC7)CC[C@@]65O)C4)OC3C)OC2C)O[C@H](C)[C@H]1O[C@H]1OC(CO)C(O)C(O)C1O (some centres undefined)	4.78µM*	.	8.49µM*	.
COc1cccc(NC(=O)C2CC2(c2cccc(OC)c2)c2cccc(OC)c2)c1 (centres undefined)	?	?	?	-2.3
CCOc1ccc(CCNC(=O)Cn2nc(CC)n3c(cc4ccccc43)c2=O)cc1	.	.	.	-1.9
COc1ccccc1N1CCN(c2ncnc3c2nnn3C)CC1	.	.	.	-0.1
CCn1nnc2cc(C(=O)Nc3cccc(C)c3C)ccc21	.	.	.	-6.8
Nc1ccc(N2CCN(c3ccc(Cl)c(Cl)c3)CC2)cc1	?	?	-17.0%	-85.2*
COc1ccc2nc(NN=C(C)c3ccccn3)cc(C)c2c1	.	?	.	-98.7*
COCCCNc1ccn2nc(-c3ccccc3)cc2n1	.	.	.	57.2
CCC(=O)N1CCCC(C(=O)c2ccc(-c3ccccc3)cc2)C1 (centres undefined)	-11.0%	-21.2%	17.8%	23.2
